In PubChem BioAssay (EPA / NIEHS):
“And” between values parts separate entries of the source, which are not always exact repeats. Identical values can stand only once. Results filed as inconclusive are left out. Some structures have more than one record in an assay (separate samples or runs), and their calls can disagree. The source made the active and inactive calls. How the source made its calls, unless noted: active means hit-call score of the fitted dose curve at least 0.9, where 1 is the maximum; inconclusive means response in the unintended direction; inactive means score below 0.9.

What was measured:
[1] = read-out: X-box binding protein 1 (XBP1), XBP1 (gene 7494); experiment: LTEA_HepaRG_XBP1: Life Technologies and Expression Analysis (LTEA) Assay for X-box binding protein 1 (XBP1) using HepaRG (AID 2283540; active means hit-call score of the fitted dose curve at least 0.9, where 1 is the maximum; inactive means score below 0.9); details: mRNA level, 48 h; actives raise or lower the signal
Method in brief: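 Transcript levels of XBP1, measured by qRT-PCR and normalised to three housekeeping genes, were fitted bidirectionally relative to 0.5% DMSO controls. Human HepaRG cells received eight-point half-log dilutions from 100 uM for 48 h.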

[2] = LTEA_HepaRG_LDH_cytotoxicity: Cytotoxicity Assessment in the Life Technologies and Expression Analysis (LTEA) Assay (AID 2283563);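 on AC50: LDH activity released into spent culture medium as a marker of cell death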
Method in brief: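 Cells were thawed and plated for 48 h. Medium was then replaced with serum-free induction medium. Chemicals (8 half-log points, maximum 100 uM, 0.5% DMSO) were added in duplicate for 48 h, after which spent medium was assayed for LDH.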

[3] = TOX21_p53_BLA_p2_viability: Viability Assessment in the Tox21 HCT-116 p53 Agonism Beta-lactamase Assay, Phase 2 (AID 2283591);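 further: compound exposure lasted 16 h at 37 °C; actives lower the ATP signal meaning cytotoxicity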
Method in brief: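 Cytotoxicity readout: CellTiter-Glo ATP luminescence, 30 min at room temperature, after the beta-lactamase read. Cells were HCT116 exposed 16 h at 37C to compounds pin-transferred at 217-fold dilution from DMSO stocks.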

[4] = target: Cellular tumor antigen p53 (Homo sapiens) (UniProt P04637); experiment: TOX21_p53_BLA_p2_ratio: Tox21 HCT-116 p53 Agonism Beta-lactamase Assay, Ratio, Phase 2 (AID 2283592)
Method in brief: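 Plated HCT116 p53-bla cells (4000/well) received compound after 5 h, then 16 h at 37C/5% CO2. CCF4-AM added, 2 h RT. Ratio of 460 to 530 nm emission taken as the p53 reporter signal.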

[5] = TOX21_p53_BLA_p3_viability: Viability Assessment in the Tox21 HCT-116 p53 Agonism Beta-lactamase Assay, Phase 3 (AID 2283593);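 further: cells exposed to compound for 16 h before reading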
Method in brief: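 Cellular ATP was quantified by CellTiter-Glo luminescence, read after 30 min at room temperature. Beforehand, HCT116 cells (4000/well) received compound 5 h post-seeding, 217-fold diluted from DMSO, then incubated 16 h at 37C.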

[6] = TOX21_p53_BLA_p4_viability: Viability Assessment in the Tox21 HCT-116 p53 Agonism Beta-lactamase Assay, Phase 4 (AID 2283597);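 further: hits lower the luminescence signal meaning cytotoxicity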
Method in brief: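 Readout: ATP luminescence (CellTiter-Glo), measured 30 min after reagent addition at RT. The reagent followed a 2 h CCF4-AM incubation, and the cells had been exposed to compound for 16 h at 37C.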

[7] = target: Cellular tumor antigen p53 (Homo sapiens) (UniProt P04637); experiment: TOX21_p53_BLA_p5_ratio: Tox21 HCT-116 p53 Agonism Beta-lactamase Assay, Ratio, Phase 5 (AID 2283599)
Method in brief: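 Beta-lactamase reporter ratio (blue 460 nm over green 530 nm, 405 nm excitation) after 2 h CCF4-AM loading, in HCT-116 cells exposed 16 h at 37 C to compounds pinned at 217-fold dilution. Increases relative to DMSO baseline scored.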

[8] = TOX21_p53_BLA_p5_viability: Viability Assessment in the Tox21 HCT-116 p53 Agonism Beta-lactamase Assay, Phase 5 (AID 2283600)
Method in brief: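 Workflow: seed 4000 cells per well, wait 5 h, add compounds (DMSO, 217-fold dilution), incubate 16 h, load CCF4-AM 2 h, add CellTiter-Glo, read luminescence after 30 min.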

[9] = target: Cellular tumor antigen p53 (Homo sapiens) (UniProt P04637); experiment: TOX21_p53_BLA_p4_ratio: Tox21 HCT-116 p53 Agonism Beta-lactamase Assay, Ratio, Phase 4 (AID 2283601)
Method in brief: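 Signal is the blue/green (460nm/530nm) ratio of cleaved versus uncleaved CCF4-AM substrate, read after 2 h substrate loading. Cells were HCT116 carrying the p53-responsive beta-lactamase reporter, dosed 16 h at 37C, 5% CO2; CellTiter-Glo measured in parallel.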

[10] = Tanguay_ZF_120hpf_MORT_legacy: (Legacy) Oregon State University Tanguay Lab 120 Hour Post-fertilization zebrafish Assay for Mortality (AID 2283633);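 on AC50: fitted as increase in binary mortality versus DMSO negative control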
Method in brief: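 5D WT zebrafish, chorion removed 4 hpf; 1 embryo/well from 6 hpf; static exposure to 120 hpf, 28C, dark, sealed. Final DMSO 0.64%. Readout: binary mortality, brightfield, 24 + 120 hpf; DMSO as negative control.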

[11] = Tanguay_ZF_120hpf_YSE_legacy: (Legacy) Oregon State University Tanguay Lab 120 Hour Post-fertilization zebrafish Assay for Yolk Sac Edema (AID 2283634)
Method in brief: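 Dechorionate (pronase, 4 hpf) → place one 6 hpf embryo per well → static compound exposure, sealed and foil-covered, 28C, to 120 hpf → record yolk sac edema as present or absent. Final DMSO 0.64%.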

[12] = Tanguay_ZF_120hpf_AXIS_legacy: (Legacy) Oregon State University Tanguay Lab 120 Hour Post-fertilization zebrafish Assay for Body Axis Malformation (AID 2283635);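 on AC50: potency for an increased fraction of larvae scored with body axis malformation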
Method in brief: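 Chorion is removed with pronase at 4 hpf, then single 6 hpf embryos are dosed (final DMSO 0.64%) and held statically at 28C in sealed, foil-covered plates. At 120 hpf body axis malformation is recorded as present or absent.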

[13] = Tanguay_ZF_120hpf_EYE_legacy: (Legacy) Oregon State University Tanguay Lab 120 Hour Post-fertilization zebrafish Assay for Eye Malformation (AID 2283636);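 further: binary presence or absence of eye malformation scored by brightfield in 120 hpf larvae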
Method in brief: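 Binary brightfield scoring of eye defects at 120 hpf after static exposure from 6 hpf of single pronase-dechorionated wild-type embryos (28C, 0.64% DMSO). Non-mortality endpoints omitted where embryos died; fit vs DMSO.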

[14] = Tanguay_ZF_120hpf_SNOU_legacy: (Legacy) Oregon State University Tanguay Lab 120 Hour Post-fertilization zebrafish Assay for Snout Malformation (AID 2283637)
Method in brief: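 Binary snout-malformation call at 120 hpf in wild-type 5D embryos, chorion removed by pronase, under static exposure from 6 hpf at 28C (0.64% DMSO). Embryos dying by 24 or 120 hpf excluded.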

[15] = Tanguay_ZF_120hpf_JAW_legacy: (Legacy) Oregon State University Tanguay Lab 120 Hour Post-fertilization zebrafish Assay for Jaw Malformation (AID 2283638)
Method in brief: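 Steps: dechorionate 4 hpf embryos (pronase); plate 1/well at 6 hpf; add test chemical, 0.64% DMSO final; seal, cover, hold at 28C statically to 120 hpf; score jaw defect presence/absence microscopically. Dead embryos not scored.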

[16] = Tanguay_ZF_120hpf_OTIC_legacy: (Legacy) Oregon State University Tanguay Lab 120 Hour Post-fertilization zebrafish Assay for Otic Vesicle Malformation (AID 2283639)
Method in brief: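 Statically exposed wild-type 5D zebrafish embryos, kept sealed and dark at 28C through 120 hours post fertilization, were examined by brightfield microscopy for otic vesicle defects. Responses were recorded as present or absent and analysed relative to DMSO.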

[17] = Tanguay_ZF_120hpf_PE_legacy: (Legacy) Oregon State University Tanguay Lab 120 Hour Post-fertilization zebrafish Assay for Pericardial Edema (AID 2283640)
Method in brief: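 Embryos from wild-type 5D adults were staged, then dosed in 0.64% DMSO. They were kept sealed in the dark at 28C until 120 hpf. Pericardial edema was then recorded as present or absent.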

[18] = ATG_XTT_Cytotoxicity: Cytotoxicity Assessment in the Attagene TRANS-FACTORIAL HepG2 Assay (AID 2283584)
Method in brief: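 Cells: human HepG2, transiently transfected with MRTU reporter constructs. Exposure 24 h. Readout: XTT, cell number. Baseline/neg ctrl DMSO; loss-of-signal scored.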

[19] = target: Cellular tumor antigen p53 (Homo sapiens) (UniProt P04637); experiment: TOX21_p53_BLA_p3_ratio: Tox21 HCT-116 p53 Agonism Beta-lactamase Assay, Ratio, Phase 3 (AID 2283596)
Method in brief: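 Cells were seeded at 4000/well, rested 5 h at 37C, then dosed with DMSO compound solutions (217-fold dilution) for 16 h. CCF4-AM substrate was loaded for 2 h at room temperature, and the 460/530 nm emission ratio was fitted for gain of signal versus DMSO.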

Chain of Cellular tumor antigen p53 (Homo sapiens) (P04637 whole entry, looked up): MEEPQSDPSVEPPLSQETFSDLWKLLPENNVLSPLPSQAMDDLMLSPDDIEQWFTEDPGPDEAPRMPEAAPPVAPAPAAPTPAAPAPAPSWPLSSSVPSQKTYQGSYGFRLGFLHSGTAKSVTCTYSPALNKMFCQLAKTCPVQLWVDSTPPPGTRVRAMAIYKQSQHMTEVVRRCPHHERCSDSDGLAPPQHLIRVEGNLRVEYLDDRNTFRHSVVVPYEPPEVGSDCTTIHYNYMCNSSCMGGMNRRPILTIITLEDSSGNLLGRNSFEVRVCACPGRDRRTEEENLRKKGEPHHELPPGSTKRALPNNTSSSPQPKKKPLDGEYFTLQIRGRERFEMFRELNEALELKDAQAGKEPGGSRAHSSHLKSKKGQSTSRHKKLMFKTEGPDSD

## CNS(=O)(=O)c1cc(C(=O)N2CCC(CCN3C4CCC3CC(n3c(C)nc5ccccc53)C4)(c3cccc(F)c3)CC2)c(Cl)cc1F (stereo unspecified)
[1]
  outcome: inactive
[2]
  AC50: 32.2 µM (active)
[3]
  AC50: 26.9 µM (active)
[4]
  outcome: inactive
[5]
  AC50: 46.1 µM (active)
[6]
  AC50: 16.2 µM (active)
[7]
  outcome: inactive
[8]
  outcome: inactive
[9]
  outcome: inactive
[10]
  outcome: inactive
[11]
  outcome: inactive
[12]
  outcome: inactive
[13]
  outcome: inactive
[14]
  outcome: inactive
[15]
  outcome: inactive
[16]
  outcome: inactive
[17]
  outcome: inactive

## Nc1cccc(N)c1
[1]
  outcome: inactive
[18]
  outcome: inactive
[3]
  outcome: inactive
[4]
  outcome: inactive
[19]
  outcome: inactive
[6]
  outcome: inactive
[7]
  outcome: inactive
[8]
  outcome: inactive
[9]
  outcome: inactive
[10]
  outcome: inactive
[11]
  outcome: inactive
[12]
  outcome: inactive
[14]
  outcome: inactive
[15]
  outcome: inactive
[16]
  outcome: inactive
[17]
  outcome: inactive

## CC[C@H](C)C(=O)O[C@H]1C[C@@H](C)C=C2C=C[C@H](C)[C@H](CC[C@@H]3C[C@@H](O)CC(=O)O3)[C@H]21
[1]
  outcome: inactive
[4]
  AC50: 84.3 µM (active)
  outcome: inactive
[5]
  AC50: 82.5 µM (active) and 35.6 µM (active)
  outcome: inactive
[19]
  outcome: inactive
[6]
  AC50: 79.2 µM (active) and 27.4 µM (active)
  outcome: inactive
[7]
  AC50: 97.1 µM (active) and 37.7 µM (active)
  outcome: inactive
[8]
  AC50: 91.2 µM (active) and 33.6 µM (active)
  outcome: inactive
[9]
  AC50: 97.1 µM (active)
  outcome: inactive
[10]
  AC50: 1.33 µM (active)
[11]
  outcome: inactive
[12]
  outcome: inactive
[13]
  outcome: inactive
[14]
  outcome: inactive
[15]
  outcome: inactive
[16]
  outcome: inactive
[17]
  outcome: inactive

## CCn1nc(Cc2ccccc2)cc1C1CCN(C[C@H]2C[C@H](N(C)[C@@H](C(=O)O)C(C)C)C[C@@H]2c2cccc(F)c2)CC1
[1]
  outcome: inactive
[2]
  outcome: inactive
[3]
  outcome: inactive
[5]
  outcome: inactive
[6]
  outcome: inactive
[7]
  outcome: inactive
[8]
  outcome: inactive
[10]
  outcome: inactive
[11]
  outcome: inactive
[12]
  outcome: inactive
[13]
  outcome: inactive
[14]
  outcome: inactive
[15]
  outcome: inactive
[16]
  outcome: inactive
[17]
  outcome: inactive

## Cc1ccc(O)cc1
[1]
  outcome: inactive
[2]
  outcome: inactive
[4]
  outcome: inactive
[6]
  outcome: inactive
[7]
  outcome: inactive
[8]
  outcome: inactive
[9]
  outcome: inactive
[10]
  outcome: inactive
[12]
  outcome: inactive
[14]
  outcome: inactive
[15]
  outcome: inactive
[16]
  outcome: inactive
[17]
  outcome: inactive

## CCCCC(CC)COC(=O)c1ccc(C(=O)OCC(CC)CCCC)cc1 (stereo unspecified)
[1]
  outcome: inactive
[3]
  outcome: inactive
[4]
  outcome: inactive
[5]
  outcome: inactive
[6]
  outcome: inactive
[7]
  outcome: inactive
[8]
  outcome: inactive
[9]
  outcome: inactive
[10]
  outcome: inactive
[12]
  outcome: inactive
[13]
  outcome: inactive
[14]
  outcome: inactive
[15]
  outcome: inactive
[16]
  outcome: inactive
[17]
  outcome: inactive

## CCc1cc(SCc2sc(-c3ccc(C(F)(F)F)cc3)nc2CN2CCN(c3ccc(OC)cc3)CC2)ccc1OCC(=O)O
[1]
  AC50: 94 µM (active)
[4]
  AC50: 46.1 µM (active)
[19]
  AC50: 59.9 µM (active)
[6]
  AC50: 4.42 µM (active)
[7]
  AC50: 67 µM (active)
[8]
  AC50: 9.98 µM (active)
[9]
  AC50: 9.5 µM (active)
[10]
  outcome: inactive
[12]
  AC50: 26 µM (active)
[13]
  outcome: inactive
[14]
  outcome: inactive
[15]
  outcome: inactive
[17]
  outcome: inactive
